# Measurements from PubChem BioAssay (NCATS).
# The source made the active and inactive calls. The rule behind the calls is not given here.
# Conditions: Ebola virus entry assay, ratio channel
Structure (SMILES),AC50,outcome
COC(=O)c1nc(Cl)c(Cl)nc1N,4.47 µM (active),
Cc1cc(C)c(/C=C2\C(=O)Nc3ccccc32)[nH]1,,inactive
O=C(CCCN1CCN(c2ccccn2)CC1)c1ccc(F)cc1,,inactive
CC1(C)O[C@@H]2C[C@H]3[C@@H]4C[C@H](F)C5=CC(=O)C=C[C@]5(C)[C@H]4[C@@H](O)C[C@]3(C)[C@]2(C(=O)CO)O1,,inactive
CCn1c(=O)c2c(nc(C=Cc3ccc(OC)c(OC)c3)n2C)n(CC)c1=O,,inactive
Cc1ccc([N+](=O)[O-])[c]2c1[O][Hg]2,0.708 µM (active),
C[C@]12Cc3nonc3C[C@@H]1CC[C@@H]1[C@@H]2CC[C@@]2(C)[C@H]1CC[C@]2(C)O,17.8 µM (active),
COc1cc2c(cc1OC)C(C(C(=O)N(CCc1ccc(OC)c(OC)c1OC)CCc1ccc(OC)c(OC)c1OC)c1ccccc1)=NCC2 (stereo not drawn),11.2 µM (active),
O=Cc1ccccc1C=O,,inactive
O=C(Cn1ccnc1[N+](=O)[O-])NCCO,,inactive
CCCC(=O)O[C@]1(C(=O)CC)CC[C@H]2[C@@H]3CCC4=CC(=O)CC[C@]4(C)[C@H]3[C@@H](O)C[C@@]21C,,inactive
CN1Cc2c(N)cccc2C(c2ccccc2)C1 (stereo not drawn),25.1 µM (active),
C#C[C@]1(O)CC[C@H]2[C@@H]3CCC4=CC(=O)CCC4=C3C=C[C@@]21CC,15.8 µM (active),
C#C[C@]1(O)C=C[C@H]2[C@@H]3CCC4=CC(=O)CC[C@@H]4[C@H]3CC[C@@]21CC,,inactive
COC(=O)Nc1nc2ccc(Sc3ccccc3)cc2[nH]1,4.47 µM (active),
c1ccc(CNCCNCc2ccccc2)cc1,,inactive
CC(=O)OCC(=O)[C@@]12N=C(C)O[C@@H]1C[C@H]1[C@@H]3CCC4=CC(=O)C=C[C@]4(C)[C@H]3[C@@H](O)C[C@@]12C,,inactive
O=C(Nc1ccc([N+](=O)[O-])cc1)Nc1ccc([N+](=O)[O-])cc1,,inactive
CC[C@H]1C[C@H]2[C@@H]3CCC4=CC(=O)CC[C@@H]4[C@H]3CC[C@]2(C)[C@H]1O,15.8 µM (active),
C[C@]12CC[C@H]3[C@@H](CCC4=CC(=O)CC[C@@]43C)[C@@H]1CC[C@@H]2C(=O)CO,,inactive

Structure (SMILES),AC50,outcome
CC#C[C@]1(O)CC[C@H]2[C@@H]3C[C@H](C)C4=CC(=O)CC[C@]4(C)[C@H]3CC[C@@]21C,,inactive
C[C@]12CCC(=O)C=C1CC[C@@H]1[C@@H]2CC[C@@]2(C)[C@H]1CC[C@]2(O)C(=O)CO,,inactive
CC(=O)OCC(=O)[C@@]1(O)CC[C@H]2[C@@H]3CCC4=CC(=O)C=C[C@]4(C)[C@H]3[C@@H](O)C[C@@]21C,,inactive
CCOC(=O)OC(C)OC(=O)[C@@H]1N2C(=O)[C@@H](NC(=O)[C@H](N)c3ccccc3)[C@H]2SC1(C)C (stereo partly drawn),,inactive
CCC(=O)O[C@]1(C(=O)COC)[C@@H](C)C[C@H]2[C@@H]3CCC4=CC(=O)C=C[C@]4(C)C3(F)[C@@H](O)C[C@@]21C (stereo partly drawn),7.94 µM (active),
CCCCC/C=C\C/C=C\CCCCCCCC(=O)NC(C)c1ccccc1 (stereo not drawn),,inactive
COP(=S)(OC)Oc1ccc(S(N)(=O)=O)cc1,,inactive
CCOP(=S)(OCC)O/N=C(\C#N)c1ccccc1,,inactive
CC(C(O)c1ccccc1)N(C)C/C=C/c1ccccc1 (stereo not drawn),,inactive
CCN(CC)C(=O)Nc1ccc(OCC(O)CNC(C)(C)C)c(C(C)=O)c1 (stereo not drawn),,inactive
c1cnc(N2CCN(Cc3ccc4c(c3)OCO4)CC2)nc1,,inactive
CCOC(=O)OCC/C(SC(=O)OCC)=C(\C)N(C=O)Cc1cnc(C)nc1N,,inactive
C[C@@H]1C[C@H]2[C@@H]3CCC4=CC(=O)C=C[C@]4(C)[C@@]3(F)[C@@H](O)C[C@]2(C)[C@@]1(O)C(=O)COC(=O)c1ccncc1,,inactive
O=C(NCC1CN(c2ccc(N3CCOCC3=O)cc2)C(=O)O1)c1ccc(Cl)s1 (stereo not drawn),,inactive
C=C1C(=C/C=C2\CCC[C@]3(C)[C@@H]([C@H](C)/C=C/[C@@H](O)C4CC4)CC[C@@H]23)C[C@@H](O)C[C@@H]1O,,inactive
CCCCCOc1ccccc1/C(=C\SC)n1ccnc1,,inactive
C[C@@H]1CC[C@H]2[C@@H](C)C(=O)O[C@@H]3O[C@@]4(C)CC[C@@H]1[C@]32OO4,,inactive
O=C1OC2(c3ccc(O)cc3Oc3cc(O)ccc32)c2ccccc21,7.94 µM (active),
Cc1nc2ccccc2c(=O)n1-c1ccccc1Cl,20 µM (active),

# Conditions: Ebola virus entry assay, reporter ratio channel; Channel type: primary
Structure (SMILES),AC50,outcome
COC(=O)c1nc(Cl)c(Cl)nc1N,4.47 µM (active),
Cc1cc(C)c(/C=C2\C(=O)Nc3ccccc32)[nH]1,35.5 µM (active),
O=C(CCCN1CCN(c2ccccn2)CC1)c1ccc(F)cc1,,inactive
CC1(C)O[C@@H]2C[C@H]3[C@@H]4C[C@H](F)C5=CC(=O)C=C[C@]5(C)[C@H]4[C@@H](O)C[C@]3(C)[C@]2(C(=O)CO)O1,,inactive
CCn1c(=O)c2c(nc(C=Cc3ccc(OC)c(OC)c3)n2C)n(CC)c1=O,,inactive
Cc1ccc([N+](=O)[O-])[c]2c1[O][Hg]2,0.708 µM (active),
C[C@]12Cc3nonc3C[C@@H]1CC[C@@H]1[C@@H]2CC[C@@]2(C)[C@H]1CC[C@]2(C)O,17.8 µM (active),
COc1cc2c(cc1OC)C(C(C(=O)N(CCc1ccc(OC)c(OC)c1OC)CCc1ccc(OC)c(OC)c1OC)c1ccccc1)=NCC2 (stereo not drawn),11.2 µM (active),
O=Cc1ccccc1C=O,,inactive
O=C(Cn1ccnc1[N+](=O)[O-])NCCO,,inactive
CCCC(=O)O[C@]1(C(=O)CC)CC[C@H]2[C@@H]3CCC4=CC(=O)CC[C@]4(C)[C@H]3[C@@H](O)C[C@@]21C,,inactive
CN1Cc2c(N)cccc2C(c2ccccc2)C1 (stereo not drawn),25.1 µM (active),
C#C[C@]1(O)CC[C@H]2[C@@H]3CCC4=CC(=O)CCC4=C3C=C[C@@]21CC,15.8 µM (active),
C#C[C@]1(O)C=C[C@H]2[C@@H]3CCC4=CC(=O)CC[C@@H]4[C@H]3CC[C@@]21CC,,inactive
COC(=O)Nc1nc2ccc(Sc3ccccc3)cc2[nH]1,4.47 µM (active),
c1ccc(CNCCNCc2ccccc2)cc1,25.1 µM (active),
CC(=O)OCC(=O)[C@@]12N=C(C)O[C@@H]1C[C@H]1[C@@H]3CCC4=CC(=O)C=C[C@]4(C)[C@H]3[C@@H](O)C[C@@]12C,,inactive
O=C(Nc1ccc([N+](=O)[O-])cc1)Nc1ccc([N+](=O)[O-])cc1,,inactive
CC[C@H]1C[C@H]2[C@@H]3CCC4=CC(=O)CC[C@@H]4[C@H]3CC[C@]2(C)[C@H]1O,15.8 µM (active),
C[C@]12CC[C@H]3[C@@H](CCC4=CC(=O)CC[C@@]43C)[C@@H]1CC[C@@H]2C(=O)CO,,inactive

Structure (SMILES),AC50,outcome
CC#C[C@]1(O)CC[C@H]2[C@@H]3C[C@H](C)C4=CC(=O)CC[C@]4(C)[C@H]3CC[C@@]21C,39.8 µM (active),
C[C@]12CCC(=O)C=C1CC[C@@H]1[C@@H]2CC[C@@]2(C)[C@H]1CC[C@]2(O)C(=O)CO,,inactive
CC(=O)OCC(=O)[C@@]1(O)CC[C@H]2[C@@H]3CCC4=CC(=O)C=C[C@]4(C)[C@H]3[C@@H](O)C[C@@]21C,,inactive
CCOC(=O)OC(C)OC(=O)[C@@H]1N2C(=O)[C@@H](NC(=O)[C@H](N)c3ccccc3)[C@H]2SC1(C)C (stereo partly drawn),,inactive
CCC(=O)O[C@]1(C(=O)COC)[C@@H](C)C[C@H]2[C@@H]3CCC4=CC(=O)C=C[C@]4(C)C3(F)[C@@H](O)C[C@@]21C (stereo partly drawn),,inactive
CCCCC/C=C\C/C=C\CCCCCCCC(=O)NC(C)c1ccccc1 (stereo not drawn),39.8 µM (active),
COP(=S)(OC)Oc1ccc(S(N)(=O)=O)cc1,,inactive
CCOP(=S)(OCC)O/N=C(\C#N)c1ccccc1,,inactive
CC(C(O)c1ccccc1)N(C)C/C=C/c1ccccc1 (stereo not drawn),35.5 µM (active),
CCN(CC)C(=O)Nc1ccc(OCC(O)CNC(C)(C)C)c(C(C)=O)c1 (stereo not drawn),,inactive
c1cnc(N2CCN(Cc3ccc4c(c3)OCO4)CC2)nc1,,inactive
CCOC(=O)OCC/C(SC(=O)OCC)=C(\C)N(C=O)Cc1cnc(C)nc1N,,inactive
C[C@@H]1C[C@H]2[C@@H]3CCC4=CC(=O)C=C[C@]4(C)[C@@]3(F)[C@@H](O)C[C@]2(C)[C@@]1(O)C(=O)COC(=O)c1ccncc1,39.8 µM (active),
O=C(NCC1CN(c2ccc(N3CCOCC3=O)cc2)C(=O)O1)c1ccc(Cl)s1 (stereo not drawn),,inactive
C=C1C(=C/C=C2\CCC[C@]3(C)[C@@H]([C@H](C)/C=C/[C@@H](O)C4CC4)CC[C@@H]23)C[C@@H](O)C[C@@H]1O,39.8 µM (active),
CCCCCOc1ccccc1/C(=C\SC)n1ccnc1,,inactive
C[C@@H]1CC[C@H]2[C@@H](C)C(=O)O[C@@H]3O[C@@]4(C)CC[C@@H]1[C@]32OO4,,inactive
O=C1OC2(c3ccc(O)cc3Oc3cc(O)ccc32)c2ccccc21,7.94 µM (active),
Cc1nc2ccccc2c(=O)n1-c1ccccc1Cl,20 µM (active),
